According to PubChem BioAssay (NCI):
This is part of a sample that, as a whole, favours compounds with a hit. Of some 83,000 tested, about 20% had one in any assay.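 Activity criterion: percent growth below 10, measured after cells in 96-well plates were exposed to a single compound concentration for 48 hours.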 The source made the active and inactive calls.

Legend:
Assay in all cases: NCI-60 one-dose screen, 48 h (100 = growth as untreated, 0 = no growth, -100 = all killed)
Conditions in all cases: 10 µM unless noted
[1] = test system: HCT-15 colon
[2] = test system: HT29 colon
[3] = test system: SNB-75 CNS
[4] = test system: SNB-19 CNS
[5] = test system: PC-3 prostate
[6] = test system: SK-MEL-5 melanoma
[7] = test system: UACC-62 melanoma
[8] = test system: LOX IMVI melanoma
[9] = test system: SK-MEL-28 melanoma
[10] = test system: SK-MEL-2 melanoma
[11] = test system: SN12C renal
[12] = test system: UO-31 renal
[13] = test system: TK-10 renal
[14] = test system: ACHN renal
[15] = test system: CAKI-1 renal
[16] = test system: A498 renal
[17] = test system: CCRF-CEM leukemia
[18] = test system: MOLT-4 leukemia

Measured: growth

CC1(C)N=C(N)N=C(N)N1c1cccc(/C=C/C=C/c2cccc([N+](=O)[O-])c2)c1
active: [5] 2.12%
inactive: [1] 88.7% | [2] 11.5% | [3] 58.3% | [4] 51.6% | [6] 68.3% | [7] 47.3% | [8] 33.7% | [9] 65.6% | [10] 67.2% | [11] 83.6% | [12] 81.5% | [13] 50.9% | [14] 95.6% | [15] 96.9% | [16] 65.2% | [17] 35% | [18] 45.5%

CSc1ccc(OC(C)=O)cc1C
inactive: [1] 95% | [2] 104% | [3] 94.3% | [4] 109% | [5] 96.6% | [6] 98.8% | [7] 98.1% | [8] 95.5% | [9] 110% | [10] 92.7% | [11] 104% | [12] 77.2% | [13] 91.1% | [14] 98% | [15] 96.4% | [16] 86.3% | [17] 88.5% | [18] 89.6%

O=C1C(Br)=C(c2ccccc2)C(=O)C(Br)=C1c1ccccc1
inactive: [1] 85.7% | [2] 110% | [3] 78% | [4] 93.6% | [5] 91.5% | [6] 98.5% | [7] 83.1% | [8] 97.5% | [9] 107% | [10] 99.6% | [11] 95.2% | [12] 77.9% | [13] 102% | [14] 92.2% | [15] 94% | [16] 67.3% | [17] 31.9% | [18] 52.7%

COc1ccc(-n2ncc3c2ccc2cc(S(=O)(=O)c4ccccc4)c(=O)n(C)c23)cc1
inactive: [1] 92% | [2] 81.2% | [3] 49.6% | [4] 92.7% | [5] 86.7% | [6] 95.9% | [7] 87.8% | [8] 86% | [9] 91.2% | [10] 96.3% | [11] 101% | [12] 94.4% | [13] 86.3% | [14] 75.4% | [15] 89.3% | [16] 70.5% | [17] 96.6% | [18] 103%

COc1ccc(C(=O)C2=CC(=O)C(=O)C2)cc1OC
inactive: [1] 96.2% | [2] 98.1% | [3] 90.8% | [4] 105% | [5] 94.5% | [6] 103% | [8] 101% | [9] 112% | [10] 101% | [11] 109% | [12] 91.5% | [13] 98.7% | [14] 103% | [15] 97.4% | [16] 94.3% | [17] 95.3% | [18] 101%

ONc1nc(NO)c2[nH]cnc2n1
inactive: [1] 89.9% | [2] 109% | [3] 88.6% | [4] 112% | [5] 69.2% | [6] 102% | [8] 26% | [9] 91% | [11] 80.7% | [12] 52.6% | [14] 60.9% | [15] 64.1% | [16] 78.7% | [17] 12.7%
active: [18] 9.57%

CC1(C)N=C(N)N=C(N)N1c1cccc(OCCOc2cccc([N+](=O)[O-])c2)c1
inactive: [1] 89.5% | [2] 15.4% | [3] 51.8% | [4] 53.9% | [5] 17.8% | [6] 70.5% | [7] 39.6% | [8] 20.1% | [9] 56% | [10] 39.4% | [11] 28.8% | [13] 71.8% | [14] 89.9% | [15] 90.1% | [16] 91% | [17] 29.7% | [18] 26%

CCCCCCCCCCCC(=O)[O][Sn]([CH2]CCC)([CH2]CCC)[CH2]CCC
active: [1] -87.2% | [2] -90.3% | [3] -100% | [4] -95.5% | [5] -92.6% | [6] -97.8% | [8] -90.1% | [9] -99.1% | [10] -90.5% | [11] -93.5% | [12] -97.9% | [14] -95.2% | [15] -97.8% | [16] -86% | [18] -27%

O=C(Nc1ccc(Cl)c(Cl)c1)NC(CO)(CO)CO
inactive: [1] 94.9% | [2] 100% | [3] 79.3% | [4] 101% | [5] 86.3% | [6] 99.3% | [7] 113% | [8] 95.2% | [9] 107% | [10] 100% | [11] 102% | [12] 73.9% | [13] 113% | [14] 97.7% | [15] 91% | [16] 83.8% | [17] 93.3% | [18] 98.3%

C=CC[P+](c1ccccc1)(c1ccccc1)c1ccccc1
inactive: [1] 98.1% | [2] 40% | [3] 63.3% | [4] 61.6% | [5] 34.7% | [6] 33.4% | [7] 42% | [8] 66.4% | [9] 71.8% | [10] 24.6% | [11] 69.7% | [12] 99.7% | [13] 78.7% | [14] 91.2% | [15] 90.9% | [16] 81.5% | [17] 59.7% | [18] 62.5%

CCCC1=NNC(=O)C1
inactive: [1] 103% | [2] 103% | [3] 93.8% | [4] 103% | [5] 91.1% | [6] 104% | [7] 114% | [8] 108% | [9] 104% | [10] 106% | [11] 101% | [12] 82.8% | [13] 97.2% | [14] 103% | [15] 94.8% | [16] 109% | [17] 100% | [18] 97.2%

O=C1C2CC3C(CC2C(=O)[N]1[Sn]([c]1ccccc1)([c]1ccccc1)[c]1ccccc1)C1(Cl)C(Cl)=C(Cl)C3(Cl)C1(Cl)Cl (configuration not stated)
active: [1] -88% | [2] -87.3% | [3] -84.8% | [4] -97.4% | [5] -92.9% | [6] -93.1% | [7] -95.7% | [8] -66.7% | [9] -94.2% | [10] -93.5% | [11] -87.3% | [12] -98.3% | [13] -100% | [14] -99.8% | [15] -92.8% | [16] -95.5% | [17] -43.3% | [18] -46.1%

O=C(O)CCN1CCN(c2cccc(Cl)c2)CC1
inactive: [1] 100% | [2] 99.8% | [3] 84% | [4] 103% | [5] 101% | [6] 102% | [7] 104% | [8] 110% | [9] 108% | [10] 107% | [11] 100% | [12] 106% | [13] 138% | [14] 94.8% | [15] 87.6% | [16] 94.2% | [17] 105% | [18] 91.3%

Cn1c2c(cc(S(=O)(=O)c3ccccc3)c1=O)CCc1c-2cnn1-c1ccccc1Cl
active: [12] -16% | [14] -31%
inactive: [1] 95.9% | [2] 104% | [3] 92.5% | [4] 96.2% | [5] 93.5% | [6] 105% | [7] 93.4% | [8] 107% | [9] 104% | [11] 97.8% | [13] 122% | [15] 54.7% | [16] 86.5% | [17] 96.4% | [18] 90.7%

O=C(Nc1ccc(Cl)c(Cl)c1)OCn1ncc2ccc([N+](=O)[O-])cc21
inactive: [1] 84.9% | [2] 103% | [3] 67.8% | [4] 92.9% | [5] 70.9% | [6] 95.7% | [7] 73.6% | [8] 78.8% | [9] 108% | [10] 85% | [11] 95.1% | [13] 92.9% | [14] 83.5% | [15] 73% | [16] 60.1% | [17] 81.8%

FC(F)(F)c1cc(CNc2ncc(Br)c(Cl)n2)cc(C(F)(F)F)c1
inactive: [1] 97.7% | [2] 106% | [3] 95.4% | [4] 112% | [5] 92.2% | [6] 97.3% | [7] 103% | [8] 90.5% | [9] 102% | [10] 94% | [11] 99.7% | [12] 83.3% | [13] 97.9% | [14] 104% | [16] 96.7% | [17] 83.2% | [18] 86%

COC1(OC)C2(Cl)C=C(c3ccccc3)C1(Cl)C(Cl)=C2Cl (configuration not stated)
inactive: [1] 119% | [2] 83.5% | [3] 67% | [4] 102% | [5] 86.2% | [6] 104% | [7] 96.6% | [8] 90% | [9] 102% | [10] 87% | [11] 104% | [12] 70% | [13] 106% | [14] 108% | [15] 92.7% | [16] 105% | [17] 91% | [18] 74.3%

O/N=C/c1cccs1
inactive: [1] 98.4% | [2] 107% | [3] 94.3% | [4] 107% | [5] 101% | [6] 103% | [7] 119% | [8] 107% | [9] 112% | [10] 116% | [11] 106% | [12] 89.1% | [13] 118% | [14] 97% | [15] 91.7% | [16] 102% | [17] 101% | [18] 85.5%
